Data reported in PubChem BioAssay AID652071 (NMMLSC, 2013).
Calls of active or inactive are those of the source. No rule for the calls is given here.

Experiment: V-ATPase proton transport modulators in yeast, dose response, S. cerevisiae, pHLuorin, powder set 4 (AID 652071)
Details: S. cerevisiae pHLuorin cytosolic pH fluorescence; series mostly up to 100 µM; response change, sign ambiguous: at the top concentration

Response change, sign ambiguous, inactive:
CN1CCN(c2ccccc2NC(=O)c2cccc(Br)n2)CC1 18.4%, CN1CCN(c2ccccc2NC(=O)c2cnc(N)o2)CC1 4.32%, CC(=O)N1CCN(c2ccccc2NC(=O)c2cccc(Br)n2)CC1 32.9%, O=C(Nc1ccccc1N1CCCCC1)c1cccc(Br)n1 -14.9%, O=C(Nc1ccccc1N1CCCCC1)c1cc(Cl)ccn1 -24.7%, CC(=O)N1CCN(c2ccccc2NC(=O)c2cncc(C)n2)CC1 -20.8%, CN1CCN(c2ccccc2NC(=O)c2ccc(-c3ccccc3)o2)CC1 76.2%, NC(=O)c1ccc(C(=O)Nc2ccccc2N2CCCCC2)o1 -23.9%, Cc1ccnc(C(=O)Nc2ccccc2N2CCCCC2)c1 -34.3%, CC(C)(C)c1ccc(C(=O)Nc2ccccc2N2CCCCC2)o1 -24.8%, CC(=O)N1CCN(c2ccccc2NC(=O)c2cncc(Cl)n2)CC1 -21.5%, CS(=O)(=O)c1ccc(C(=O)Nc2ccccc2N2CCCCC2)o1 -5.92%, CN1CCN(c2ccccc2NC(=O)c2cccc(C#N)c2)CC1 3.79%, CS(=O)(=O)c1cccc(C(=O)N2CCN(c3nc4ccc(F)cc4s3)CC2)c1 -19.9%, CC(=O)N1CCN(c2ccccc2NC(=O)c2cccc(C(N)=O)c2)CC1 -43%, CS(=O)(=O)Cc1cccc(C(=O)Nc2ccccc2N2CCCCC2)c1 7.01%, CN1CCN(c2ccccc2NC(=O)c2cncc(Cl)n2)CC1 -1.67%, CC(=O)N1CCN(c2ccccc2NC(=O)c2cccc(C(F)(F)F)c2)CC1 4.04%, CC(=O)N1CCN(c2ccccc2NC(=O)c2cccc(C)n2)CC1 -39.5%, N#CCc1cccc(C(=O)N2CCN(c3nc4ccc(F)cc4s3)CC2)c1 19.6%, CC(=O)N1CCN(c2ccccc2NC(=O)c2occc2-c2ccccc2)CC1 42.4%, CC(=O)N1CCN(c2ccccc2NC(=O)c2cccc(CN(C)C)c2)CC1 11.7%, COCc1ccc(C(=O)Nc2ccccc2N2CCN(C)CC2)o1 17.8%, CN1CCN(c2ccccc2NC(=O)c2cccc(Cl)n2)CC1 14.3%, CC(=O)N1CCN(c2ccccc2NC(=O)c2cccc(CS(C)(=O)=O)c2)CC1 13.3%, CC(=O)N1CCN(c2ccccc2NC(=O)c2cc(C(F)(F)F)ccn2)CC1 8.23%, CN1CCN(c2ccccc2NC(=O)c2cccc(C(F)(F)F)n2)CC1 8.13%, CC(=O)N1CCN(c2ccccc2NC(=O)c2ccc(C(F)(F)F)o2)CC1 4.7%, CN1CCN(c2ccccc2NC(=O)c2cccc(CS(C)(=O)=O)c2)CC1 -10.9%, CN(C)Cc1cccc(C(=O)Nc2ccccc2N2CCN(C)CC2)c1 3.21%, O=C(Nc1ccccc1N1CCOCC1)c1occc1-c1ccccc1 -14.3%, CC(=O)N1CCN(c2ccccc2NC(=O)c2cccc(C(F)(F)F)n2)CC1 30.5%, CN(C)S(=O)(=O)c1cccc(C(=O)Nc2ccccc2N2CCCCC2)c1 -24.9%, CN1CCN(c2ccccc2NC(=O)c2cccc(C(N)=O)c2)CC1 -19.6%
